The entries come from a sample that favours hits as a whole.
IDH1 R132H inh – inhibitors of human mutant IDH1 R132H | O75874 | IDH1-R132H enzyme, NADPH consumption, diaphorase/resazurin fluorescence | Potency, µM (doses to about 76.6 µM), for inactives: top-dose activity change, negative = inhibition, most hits filed as inhibitors | 0.093% of 390,000 active | AID 602179; also: potency is read from the fitted curve at half-maximal effect; % is scaled to controls: 0 for no effect and ±100 for the full control effect; nearly all actives have a fitted effect of over 65% in size
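IDH1-R132H (0.5 ug/mL dispensed) in pH 7.5 Tris buffer was preincubated 30 min with compound, then given a substrate mix of 0.016 mM NADPH and 2 mM alpha-KG for 80 min at room temperature; remaining NADPH was read by diaphorase/resazurin fluorescence.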
LDHA block – LDHA (human) enzyme inhibition | P00338 | activity change, % (values are at about 110 or 230 µM) | 0.15% of 480,000 active | purified LDHA, NADH/diaphorase-resazurin fluorescence; active compounds read low | AID 1347041; in the data active = activity change below about -30%; inconclusive = mostly about -25% to -30%;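 also: plate controls were DMSO wells for no effect and wells without enzyme for full effect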
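Resorufin fluorescence (ex540/em590), read at 0 and 20 min after diaphorase/resazurin addition, reports the NADH left after a 5 min room-temperature reaction of 2 nM human LDH5 with 0.06 mM NADH and 0.2 mM pyruvate.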
S-ASM inh – human S-ASM enzyme inhibition; P17405; placental ASM, HMU-PC fluorogenic substrate, 60 min; Potency, µM (titrated, usually from 57.5 µM), without a hit: at the top dose activity change, negative = inhibition, actives largely listed as inhibitors; 0.006% of 340,000 active; also: potency is read from the fitted curve at half-maximal effect
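Human placenta-derived ASM enzyme was preincubated with compound for 10 minutes at room temperature, then given fluorogenic substrate HMU-PC0 (9 uM final) for 60 minutes at 37 °C; a pH 10 stop preceded fluorescence reading at Ex 386/Em 447 nm.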
RGS4 inhibitor – inhibitors of human regulator of G protein signaling 4 | P49798 | Transcreener GDP fluorescence polarization, RGS4-accelerated GTP hydrolysis | Potency, µM (top dose mostly 114 µM), for the others: top-dose activity change, negative = inhibition, hits mostly inhibitors | 0.039% of 390,000 active; also: potency is read from the fitted curve at half-maximal effect; % is scaled to controls: 0 for no effect and ±100 for the full control effect; nearly all actives have a fitted effect of over 75% in size
Target sequence (P49798 whole entry, looked up): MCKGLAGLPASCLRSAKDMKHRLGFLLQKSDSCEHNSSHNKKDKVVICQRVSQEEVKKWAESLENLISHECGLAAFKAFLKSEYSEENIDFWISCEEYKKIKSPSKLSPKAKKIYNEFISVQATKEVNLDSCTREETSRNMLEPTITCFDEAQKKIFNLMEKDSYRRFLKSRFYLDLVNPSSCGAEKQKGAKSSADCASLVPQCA
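MLSMR compounds (23 nl, pin-transferred) preincubated 10 min at room temperature with a 500nM (2x) first reagent, then RGS4 at 900nM (2x) plus Transcreener GDP mix added; fluorescence polarization (620/688 nm) read before and after 90 min at 30 °C.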
ClpP mod – qHTS Assay for Activators of ClpP | ATP-dependent Clp protease proteolytic subunit (Bacillus subtilis (strain 168)), P80244 | purified B. subtilis ClpP, FRET peptide cleavage, 20 min | Potency, µM (titrated, usually from 57.5 µM), for the others: at the top dose activity change, negative = active | 1.9% of 340,000 active | AID 651965, 2013; active = well fitted falling curve with a large enough effect; inconclusive = small, poorly fitted or top-dose-only effect; inactive = no such curve, though single readings can be large or run the other way; also: potency is read from the fitted curve at half-maximal effect; the source files actives as falling curves though it sought activators and does not explain the sign; nearly all actives have a fitted effect of over 65% in size
Target sequence (P80244 whole entry, looked up): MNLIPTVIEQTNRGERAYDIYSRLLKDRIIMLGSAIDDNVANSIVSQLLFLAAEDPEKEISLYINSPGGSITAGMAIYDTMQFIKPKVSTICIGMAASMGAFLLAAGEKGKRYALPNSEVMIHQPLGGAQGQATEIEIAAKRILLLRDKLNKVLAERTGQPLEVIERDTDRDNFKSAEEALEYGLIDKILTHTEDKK
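Buffer: 100 mM Tris/HCl pH8, 100 mM KCl, 0.05% low protease BSA, 2.5% glycerol, 0.01% Tween-20. ClpP 10 microg/mL final; 20 min RT; delta FRET normalized to ADEP and DMSO controls.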
Mito fusion yeast – mitochondrial division inhibition or fusion activation. S. cerevisiae fusion-defective mutant growth rescue, CellTiterGlo 48 h. Potency, µM (doses to about 46.1 µM), for inactives: at the top dose growth rescue (activation), actives largely listed as activators. 0.23% of 320,000 active. AID 485298; also: potency is read from the fitted curve at half-maximal effect; % of control where 0% means no effect; nearly all actives have a fitted effect of over 45% in size
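Yeast fusion mutant, YPEG (non-fermentable carbon), compound, 48 h at 37C non-permissive; CellTiterGlo added, 10 min RT, luminescence read. Rescued growth = division inhibition.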
* marks the source's active call; other numbers are inactive results; i = inactive; ? = inconclusive; · = no result shown; [ ] = another dose, or the depositor's remark. Unless noted, calls follow the shape of the dose curve; as a rule, active = well fitted curve in the direction sought with a large enough effect; inconclusive = small, poorly fitted or top-dose-only effect, or another doubt; inactive = no such curve, though single readings can be large; an effect the other way counts as inactive or inconclusive.

SMILES	IDH1 R132H inh	LDHA block	S-ASM inh	RGS4 inhibitor	ClpP mod	Mito fusion yeast
Cc1cc(OCC(=O)N2CCCCC2CCN2CCCC2)cc(C)c1Cl (stereo not drawn)	·	-1.3	·	·	·	·
CCOC(=O)c1cc2c(=O)n3ccccc3nc2n(Cc2ccccc2)c1=N	-0.4%	1.4	181.1%	2.1%	15.8µM*	-2.9%
O=C1CCCc2c1ccc1ccccc21	0.1%	-3.4	-5.8%	15.6%	-3.1%	·
CCOc1ccc(CNC(=O)c2cccn2-c2nnc(N3CCCCC3)s2)cc1	·	6.0	·	·	·	·
Cc1nc2nc(SCC(N)=O)[nH]c2cc1Br	4.0%	0.2	1.8%	6.4%	15.8µM*	-4.1%
COc1ccc2cc(C(=O)OC(C)C(=O)N3CCOCC3)c(C)nc2c1 (stereo not drawn)	·	-0.1	·	·	·	·
COc1ccc(C2C(C#N)=C(N)OC(C(C)(C)C)=C2C#N)cc1 (stereo not drawn)	·	54.4	·	·	·	·
COc1cc2c(C#CCCO)c(-c3ccsc3)oc(=O)c2cc1OC	-8.8%	0.9	30.0%	-6.6%	4.3%	·
COc1cccc(-c2sc3ccc(OC)cc3c2-c2ccc(O)cc2)c1	-20.3%	-0.4	-4.5%	-0.4%	28.2µM*	?
COC(=O)c1c(/N=C/N(C)C)sc2c1CCN(c1ncc(C(F)(F)F)cc1Cl)C2	11.0%	4.4	28.2%	-23.7%	-9.7%	10µM*
COc1ccc(C(c2nnnn2CC2CCCO2)N2CCC(C(N)=O)CC2)cc1 (stereo not drawn)	8.6%	-6.1	0.9%	9.3%[11.4 µM]	28.2µM*	-4.0%
COc1cccc(-c2nc(CS(=O)(=O)CC(=O)Nc3cccc(C(C)=O)c3)c(C)o2)c1	0.0%	-3.2	-8.8%	6.6%[11.4 µM]	1.1%	0.2%
CCOC(=O)COc1c(C(=O)OC)sc2ncccc12	3.2%	-7.0	4.2%	-2.3%	25.1µM*	-9.0%
Clc1nc(-c2ccccn2)nc2scc(-c3ccccc3)c12	-16.4%	4.4	5.6%	-0.8%	28.2µM*	14.9%
Cc1nc(N2CCC(C)CC2)c2c(C)c(C(=O)Nc3ccc4c(c3)OCCO4)sc2n1	0.7%	-2.0	-0.5%	-0.4%	-10.1%	23.9%
O=C(O)Cc1ccc2sc(-c3ccccc3)nc2c1	0.4%	-10.2	3.8%	-13.1%	?	-2.2%
CN(C)c1ccc(/C=C/c2ccc3ccccc3[n+]2C)cc1	9.0%	8.1	-21.7%	-19.3%	3.1%	-16.1%
CC(C)(C)c1ccc(C(=O)C[n+]2ccccc2Cl)cc1	·	-51.9*	·	·	-18.2%	·
Cc1oc2c(CN3CCOCC3)c(O)ccc2c(=O)c1-c1ccc(Cl)cc1	-3.4%	-1.6	11.2%	0.7%[56.9 µM]	3.9%	-1.5%
O=S(=O)(NCCc1cccc2cccnc12)c1ccccc1	·	5.7	·	·	·	·
CC(NC(=O)c1ccccc1[N+](=O)[O-])C1CC2CCC1C2 (stereo not drawn)	-2.3%	-7.5	-4.0%	-17.2%	25.1µM*	-1.4%
O=c1[nH]c2ccccc2nc1NCCN1CCOCC1	4.6%	-10.4	6.0%	-37.9%	31.6µM*	4.0%
CCS(=O)(=O)Nc1c(C(=O)O)[nH]c2ccccc12	0.7%	3.0	9.9%	?	22.4µM*	3.2%
CC(C#N)(NC(=O)COC(=O)c1ccccc1NCCO)C1CC1 (stereo not drawn)	-0.3%	2.8	i	-21.6%	25.1µM*	7.8%
O=C(Nc1cccn(Cc2ccc(F)cc2)c1=O)NC1CCCCC1	3.6%	10.8	-0.6%	3.9%	17.8µM*	5.9%
SMILES	IDH1 R132H inh	LDHA block	S-ASM inh	RGS4 inhibitor	ClpP mod	Mito fusion yeast
N#CC1=C(N)C(C#N)(C#N)C(c2cccnc2)C2CC(c3ccccc3)CC=C12 (stereo not drawn)	13.1µM*	11.5	47.3%	?	82.9%	-9.0%
O=C(CC1CCCC1)NCCc1cccnc1	·	-2.7	·	·	·	·
O=C(COc1ccc(F)c(Cl)c1)N1CCC(c2nc3ccccc3o2)CC1	·	-18.7	·	·	·	·
Cc1c(C(=O)N(Cc2nc3ccccc3c(=O)[nH]2)C(C)C)oc2ccccc12	·	-10.3	·	·	·	·
Cc1cccc(NC(=O)COC(=O)c2n[nH]c3ccccc23)c1C	-0.9%	-13.3	-2.2%	4.3%	-28.1%	3.3%
CC(C)NC(=O)C(Sc1ccccc1)c1ccccc1 (stereo not drawn)	1.1%	-0.9	9.6%	31.9%	-2.0%	1.4%
CCN(Cc1ccccc1)c1ccc(/C=N/N=C(N)N)cc1	-2.0%	-7.3	50.8%	4.0%	25.1µM*	-10.7%
CCn1c(C)c(C)c2cc(C(=O)NCc3ccc(OC(C)C)cc3)ccc21	2.3%	-1.5	·	-1.4%	-18.6%	·
NC(=O)CSc1nc2ccc([N+](=O)[O-])cc2[nH]1	-0.3%	-5.3	-0.4%	-15.4%	1.0%	14.1µM*
CC(=O)OCC1OC(Sc2cccc3cccnc23)C(OC(C)=O)C(OC(C)=O)C1OC(C)=O (stereo not drawn)	6.8%	-0.4	1.1%	-15.8%	15.8µM*	-0.8%
O=C(O)c1cccc(-n2cc(-c3cccc(C(F)(F)F)c3)cn2)c1	-8.2%	-3.1	11.0%	19.2%	-12.9%	15.8µM*
COc1ccc2c(COC(=O)c3n[nH]c4ccccc34)cc(=O)oc2c1	2.1%	-2.2	2.2%	-36.2%	28.2µM*	3.0%
C[C@H](Cc1ccc(O)c(O)c1)[C@@H](C)Cc1ccc(O)c(O)c1	·	11.0	·	15µM*	?	13µM*

Screens: PubChem, National Center for Advancing Translational Sciences (NCATS)
